Measured values reported in PubChem BioAssay AID1490 (National Center for Advancing Translational Sciences (NCATS), 2009).
Values joined by “and” are separate entries in the source; they are usually repeats but may differ in a detail not shown here. Identical values can stand only once. The whole screen tested about 310,000 compounds, of which about 11,000 (3.5%) were called active. Not shown: some 4% with an inconclusive outcome. The sample holds actives, similar compounds and a random draw of the others, so the mix is not that of the screen. A number with no mark means an inactive call. Calls come from the whole dose curve; as a rule, active = well fitted inhibition curve with a large enough effect; inconclusive = small, poorly fitted or top-dose-only effect, or another doubt; inactive = no such curve, though single readings can be large or run the other way.

molecular target: 4'-phosphopantetheinyl transferase ffp (Bacillus subtilis) (UniProt Q9F4F7); assay: qHTS Assay for Inhibitors of Bacillus subtilis Sfp phosphopantetheinyl transferase (PPTase); details: Biochemical Sfp PPTase activity;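 note: the enzyme is Sfp with the accession as filed and its product quenches rhodamine fluorescence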;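 for largest response in the series, negative = inhibition: 0% = enzyme reaction without inhibitor and -100% = no enzyme wells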
Method in brief: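 With Hepes-Na pH 7.6 buffer containing 10 mM MgCl2, Sfp (15 nM) modified BHQ-2-YbbR (12.5 uM) using rhodamine-CoA (5 uM). Two reads 30 minutes apart at 525/598 nm yielded each well's rate.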
Potency is the fitted concentration of half-maximal effect.

Row | SMILES | largest response in the series, negative = inhibition | Potency
1 | CC1CCCN(CCOCCOc2ccccc2-c2ccccc2)C1 (centres undefined) | -31.6% | 
2 | Cc1ccc(Nc2nc(-c3sc(NC(=O)c4ccccc4)nc3C)cs2)cc1 | 0.727% | 
3 | CC(C)C(=O)Nc1nnc(SCC(=O)N2C(C)CCCC2C)s1 (centres undefined) | -17.7% | 
4 | O=C(O)c1c(NC(=O)N2CCCC2)sc2c1CCCC2 | -9.57% | 
5 | COC(=O)C1=C(C)N(c2ccc(Br)cc2)C(=O)/C1=C\c1ccco1 | -29.4% | 
6 | C/C(=N/NC(=O)c1ccncc1)c1ccc2c(c1)OCO2 | 4.66% | 
7 | COc1ccc2c(CC(=O)N3CCc4cc(OC)c(OC)cc4C3)coc2c1 | 1% | 
8 | O=C(Nc1ccccc1Cl)Nn1cnnc1 | 10.7% | 
9 | O=S(=O)(c1ccc(Cl)cc1)c1nc(-c2ccco2)oc1N1CCCCC1 | -3.63% | 
10 | O=C(NCc1ccccc1Cl)c1ccc2c(=O)n(CC3CCCO3)c(=S)[nH]c2c1 (centres undefined) | 12.5% | 
11 | COc1ccccc1Oc1nc(-c2cccnc2)nc2ccccc12 | -13.5% | 
12 | CN1C(=O)C(CC(=O)Nc2ccccc2)S/C1=N/c1nccs1 (centres undefined) | 15.1% | 
13 | CCOc1ccc(S(=O)(=O)NCCSc2ccccc2)cc1 | 6.97% | 
14 | COC(=O)C1=CN(Cc2ccc(OC)cc2)C=C(C(=O)OC)C1c1ccc(O)c(OC)c1 | -3.15% | 
15 | Cc1ccc(NS(=O)(=O)c2cn(C)c(=O)n(C)c2=O)c(C)c1 | 8.01% | 
16 | Nc1nonc1-n1nnc(C(=O)N/N=C\c2ccncc2)c1CN1CCCCC1 | 21.3% | 
17 | O=C(Nc1cccc([N+](=O)[O-])c1)Nc1ccc(Cl)cn1 | 13.8% | 
18 | CCC(=O)c1cn(CCOc2ccccc2OC)c2ccccc12 | 2.97% | 
19 | O=C(O)C1CC=CC2CCN(C3CCCCC3)C(=O)C21 (centres undefined) | 40% | 
20 | CCC(=O)Nc1ccc(-c2ccc(N3CCCCC3)nn2)cc1 | 14.4% | 

Row | SMILES | largest response in the series, negative = inhibition | Potency
21 | Cc1ccc(-c2ccc(/C=C(\C#N)C(N)=S)o2)c([N+](=O)[O-])c1 |  | 35.5 µM (active)
22 | Cc1ccc(S(=O)(=O)N(C)C)cc1NC(=O)c1ccccc1Br | 14% | 
23 | O=c1ccc2cc(S(=O)(=O)NCCCc3ccccc3)ccc2[nH]1 | 6.03% | 
24 | Cc1cc(NS(=O)(=O)c2ccc(NC(=O)C(C)Oc3cccc(C)c3C)cc2)nc(C)n1 (centres undefined) | 8.85% | 
25 | CCN(CC)c1ccc(NC(=O)CCc2nnc3ccc(N4CCCCC4)nn23)c(C)c1 | 2.26% | 
26 | COc1cc(OC)c2c(C)cc(=O)oc2c1C(CCN1CCCCC1)c1ccc(N(C)C)cc1 (centres undefined) | -9.21% | 
27 | CCOc1cc(NC(=O)Nc2ccccc2)c(OCC)cc1NC(=O)CC | 17.2% | 
28 | CCN1C(=NCCc2cccnc2)N[C@@H](c2ccccc2)C(C(=O)OC)=C1C | 4.98% and 1.06% | 
29 | COc1cc(COCC(O)CN2CCN(Cc3ccc4c(c3)OCO4)CC2)cc(OC)c1OC (centres undefined) | 8.76% | 
30 | O=C(c1cccnc1)N(c1cc2sc(=O)oc2c2ccccc12)S(=O)(=O)c1ccccc1 |  | 3.98 µM (active)
31 | Cc1ccc(C(=O)c2c(NC(=O)c3ccccc3)sc(C)c2C)cc1 |  | 28.2 µM (active)
32 | OCCC(O)CO (centres undefined) | -2.96% and -0.468% and 9.51% | 
33 | CNc1ccc(NC(C)=O)cc1[N+](=O)[O-] | 18.8% | 
34 | O=CN1CCN(C(=O)c2ccc3c(c2)OCO3)CC1 | 5.66% | 
35 | COC(=O)/C=C\C(=O)Nc1cccc([N+](=O)[O-])c1 |  | 3.55 µM (active)
36 | Cc1cc2c(cc1S(=O)(=O)CCC(=O)NCc1ccccc1)OCC(=O)N2 | 18.5% | 
37 | Cc1ccc(C)c(NC(=S)NNC(=S)Nc2ccc(C(C)C)cc2)c1 |  | 4.47 µM (active)
38 | COc1ccc(N2CCN(C(=O)c3ccc(N4CCCCS4(=O)=O)cc3)CC2)cc1 | 1.49% | 
39 | Cc1cc(=O)n2nc(N3CCCC(C(=O)NCc4cccc(Cl)c4)C3)sc2n1 (centres undefined) | 8.1% | 
40 | Cc1ccc(NC(=O)c2c(NC(=O)CCC(=O)O)sc3c2CCCCC3)cc1 |  | 11.2 µM (active)

Row | SMILES | largest response in the series, negative = inhibition | Potency
41 | CC(=O)c1c(C)[nH]c(C(=O)Nc2cc(S(=O)(=O)N(C)C)ccc2C)c1C |  | 79.4 µM (active)
42 | CC1CCN(C2=NC(=O)/C(=C/c3ccc(O)cc3)S2)CC1 | 14% | 
43 | COc1ccc(C(=O)CSc2nnc(COc3ccccc3)n2Cc2ccco2)cc1 | -23.6% | 
44 | Nc1ccccc1SC(C[N+](=O)[O-])c1ccccc1 (centres undefined) |  | 7.94 µM (active)
45 | N#CCC(=O)NC1CCC(CC2CCC(NC(=O)CC#N)CC2)CC1 (centres undefined) | -5.45% | 
46 | COc1ccc(C(=O)NC2CCN(C(=O)Nc3ccc(F)cc3)CC2)cc1 | -6.23% | 
47 | Cn1c(SCC(=O)N2CCCc3ccccc32)nc2ccccc2c1=O | 0.535% | 
48 | CC(O)COc1ccccc1 (centres undefined) | 12.6% | 
49 | CC(=O)c1sc(NC(=O)C2=NN(c3ccccc3)C(=O)CC2)nc1C |  | 79.4 µM (active)
50 | Cc1coc2c(O)cc3c(c12)OC1(N2CCCCC2)C(=O)NCCCC31 (centres undefined) |  | 28.2 µM (active)
51 | Cc1ccc(CCN2CC(C(=O)NCCc3ccccc3)CC2=O)cc1 (centres undefined) | 20.9% | 
52 | O=C(N/N=C/c1ccc([N+](=O)[O-])o1)c1cccc(S(=O)(=O)N2CCOCC2)c1 | -9.66% | 
53 | Cc1ccc(NS(=O)(=O)c2ccc3c(c2)oc(=O)n3C)c(C)c1 | 5.37% | 
54 | CCOc1ccc(C2C3=C(CCCC3=O)N(CC(=O)O)C3=C2C(=O)CCC3)cc1 | -3.36% | 
55 | CCN1/C(=C/c2ccc3ccc(C)cc3[n+]2CC)Sc2ccccc21 | -8.02% | 
56 | O=C(CSc1nncs1)NC1CCCc2ccccc21 (centres undefined) | 15.6% | 
57 | O=[N+]([O-])c1ccc(N2CCN(c3ccc(F)cc3)CC2)cn1 | 10.5% | 
58 | O=C(CSc1ncn[nH]1)NCc1ccc2c(c1)OCO2 | 9.23% | 
59 | O=C(N/N=C\c1cc(Br)c(Br)o1)C1COc2ccccc2O1 (centres undefined) |  | 39.8 µM (active)
